According to PubChem BioAssay AID1671202 (University of Kansas High Throughput Screening Laboratory, 2021):
Where “and” joins values, the source holds several entries; their conditions need not be identical. Equal values may be shown once. Out of some 190,000 compounds screened, about 6,900 (3.6%) were called active. The entries come from a sample that favours actives as a whole. Values without a mark were called inactive. No stated cut-off is given here; in the data, active means inhibition above about 50%; inactive means the rest.

The compounds below were run against Huntingtin (Homo sapiens) (UniProt P42858) (assay: mutant huntingtin-calmodulin interaction inhibitors – biochemical, AlphaScreen, primary screen (AID 1671202;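 further: 0% = both proteins with DMSO and 100% = one protein alone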)). Details: AlphaScreen His-mHTT/GST-CaM binding, luminescence; at 15 µM, hits give high values.
Sequence of Huntingtin (Homo sapiens) (P42858 whole entry, looked up, stated change not applied): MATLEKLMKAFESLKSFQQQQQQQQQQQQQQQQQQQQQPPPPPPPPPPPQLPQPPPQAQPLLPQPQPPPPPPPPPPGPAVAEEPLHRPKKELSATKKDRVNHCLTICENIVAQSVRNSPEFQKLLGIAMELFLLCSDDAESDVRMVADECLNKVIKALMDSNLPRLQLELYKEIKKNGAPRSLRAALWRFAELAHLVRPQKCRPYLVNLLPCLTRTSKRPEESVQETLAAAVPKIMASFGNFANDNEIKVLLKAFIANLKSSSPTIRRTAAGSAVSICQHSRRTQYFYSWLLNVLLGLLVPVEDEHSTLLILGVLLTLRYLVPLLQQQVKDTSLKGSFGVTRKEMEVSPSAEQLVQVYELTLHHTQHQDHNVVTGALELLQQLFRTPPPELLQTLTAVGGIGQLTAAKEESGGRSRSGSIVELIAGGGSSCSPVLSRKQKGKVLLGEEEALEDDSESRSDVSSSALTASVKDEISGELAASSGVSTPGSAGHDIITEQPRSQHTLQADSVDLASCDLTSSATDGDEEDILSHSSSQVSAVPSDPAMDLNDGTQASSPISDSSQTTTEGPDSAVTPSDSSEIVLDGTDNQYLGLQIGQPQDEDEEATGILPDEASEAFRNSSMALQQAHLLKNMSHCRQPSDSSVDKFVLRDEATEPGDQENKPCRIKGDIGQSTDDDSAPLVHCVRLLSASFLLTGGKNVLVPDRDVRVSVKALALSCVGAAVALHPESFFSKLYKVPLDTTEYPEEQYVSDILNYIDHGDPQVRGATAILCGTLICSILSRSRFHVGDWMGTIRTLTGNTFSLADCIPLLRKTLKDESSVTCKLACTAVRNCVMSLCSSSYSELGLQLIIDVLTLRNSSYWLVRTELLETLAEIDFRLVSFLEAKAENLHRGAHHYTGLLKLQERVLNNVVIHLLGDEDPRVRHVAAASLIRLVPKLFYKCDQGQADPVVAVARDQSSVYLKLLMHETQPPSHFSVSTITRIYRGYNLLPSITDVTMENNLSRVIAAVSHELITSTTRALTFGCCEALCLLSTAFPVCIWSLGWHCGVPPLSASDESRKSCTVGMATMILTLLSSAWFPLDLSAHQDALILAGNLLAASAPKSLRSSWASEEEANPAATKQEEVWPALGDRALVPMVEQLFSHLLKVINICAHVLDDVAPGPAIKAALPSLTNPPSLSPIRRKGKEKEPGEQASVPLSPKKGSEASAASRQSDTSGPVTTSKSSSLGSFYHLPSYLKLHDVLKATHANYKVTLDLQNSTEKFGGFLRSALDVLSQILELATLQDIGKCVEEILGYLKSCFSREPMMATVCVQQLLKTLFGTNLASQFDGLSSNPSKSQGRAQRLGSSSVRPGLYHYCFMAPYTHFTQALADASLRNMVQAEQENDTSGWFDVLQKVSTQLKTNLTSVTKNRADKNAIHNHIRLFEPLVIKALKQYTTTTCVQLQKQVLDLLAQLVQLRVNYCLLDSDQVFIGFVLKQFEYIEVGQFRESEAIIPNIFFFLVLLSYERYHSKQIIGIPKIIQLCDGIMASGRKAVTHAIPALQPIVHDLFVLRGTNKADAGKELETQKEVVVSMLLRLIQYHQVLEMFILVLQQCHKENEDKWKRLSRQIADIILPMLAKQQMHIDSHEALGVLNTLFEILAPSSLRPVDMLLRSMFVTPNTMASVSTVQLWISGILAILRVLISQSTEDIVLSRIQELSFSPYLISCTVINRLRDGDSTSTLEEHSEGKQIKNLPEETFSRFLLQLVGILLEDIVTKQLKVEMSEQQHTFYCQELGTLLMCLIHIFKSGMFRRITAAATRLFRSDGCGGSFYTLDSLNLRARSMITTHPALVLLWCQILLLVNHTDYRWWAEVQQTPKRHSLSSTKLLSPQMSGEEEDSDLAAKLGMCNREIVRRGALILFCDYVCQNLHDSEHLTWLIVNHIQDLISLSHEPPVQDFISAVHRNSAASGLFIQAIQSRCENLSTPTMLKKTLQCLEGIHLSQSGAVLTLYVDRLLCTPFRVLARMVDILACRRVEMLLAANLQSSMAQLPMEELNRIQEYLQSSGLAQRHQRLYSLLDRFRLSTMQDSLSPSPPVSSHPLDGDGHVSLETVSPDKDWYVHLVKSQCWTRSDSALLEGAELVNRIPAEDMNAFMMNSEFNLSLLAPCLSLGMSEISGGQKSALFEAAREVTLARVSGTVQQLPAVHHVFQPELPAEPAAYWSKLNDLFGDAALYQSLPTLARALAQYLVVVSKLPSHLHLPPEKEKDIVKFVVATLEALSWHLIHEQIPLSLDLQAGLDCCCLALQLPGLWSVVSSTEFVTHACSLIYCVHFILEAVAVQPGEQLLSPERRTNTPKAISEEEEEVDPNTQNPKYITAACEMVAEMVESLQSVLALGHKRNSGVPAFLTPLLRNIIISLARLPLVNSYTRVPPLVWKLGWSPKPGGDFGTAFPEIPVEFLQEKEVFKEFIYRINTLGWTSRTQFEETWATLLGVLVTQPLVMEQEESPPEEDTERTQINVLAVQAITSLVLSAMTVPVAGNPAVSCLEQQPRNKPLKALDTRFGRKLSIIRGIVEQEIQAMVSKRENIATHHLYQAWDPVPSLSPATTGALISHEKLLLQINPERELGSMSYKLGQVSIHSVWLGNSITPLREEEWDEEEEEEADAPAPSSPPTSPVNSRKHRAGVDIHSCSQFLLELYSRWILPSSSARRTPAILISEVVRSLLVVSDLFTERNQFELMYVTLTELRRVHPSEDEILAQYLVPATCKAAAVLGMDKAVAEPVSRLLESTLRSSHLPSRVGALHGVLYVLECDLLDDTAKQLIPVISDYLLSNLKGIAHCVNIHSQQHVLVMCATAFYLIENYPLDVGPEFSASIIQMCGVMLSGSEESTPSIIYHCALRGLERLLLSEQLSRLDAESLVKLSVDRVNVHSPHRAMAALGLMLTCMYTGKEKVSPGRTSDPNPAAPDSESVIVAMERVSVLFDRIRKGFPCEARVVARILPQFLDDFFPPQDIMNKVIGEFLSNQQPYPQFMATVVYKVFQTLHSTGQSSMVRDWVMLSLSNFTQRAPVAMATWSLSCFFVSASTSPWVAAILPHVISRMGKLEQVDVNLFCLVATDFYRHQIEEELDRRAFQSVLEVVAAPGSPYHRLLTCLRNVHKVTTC

| Compound | inhibition |
| --- | --- |
| O=C(CC(C(=O)O)N1CCNCC1)Nc1ccc(OC(F)F)cc1 (stereo not drawn) | -16.1% |
| CCC(C)NC(=O)c1cn(CC(C)C)c(=O)c2c1c1ccccc1n2C (stereo not drawn) | -2% |
| COc1ccc(CCNC(=S)NC2Cc3ccccc3C2)cc1OC | 6.9% |
| Cc1cccc(-c2csc3c(=O)n(Cc4ccc(F)cc4)cnc23)c1 | -29.4% |
| CC(=O)NC1CCN(c2ccccc2C(=O)N(C)C2CCCCC2)CC1 | 11.4% |
| COc1ccc(-c2nnc(N3CCC(C(=O)NCc4cccc(OC)c4)CC3)o2)cc1 | 21% |
| COc1cccc(C2CC(c3cc(Br)ccc3F)n3nnnc3N2)c1 (stereo not drawn) | 4.06% |
| C=Cc1ccc(CN2C(=O)N(c3ccc(F)cc3)c3ncccc3S2(=O)=O)cc1 | -1.5% |
| NC(N)=Nc1nc(-c2ccccc2)c2cc(Cl)ccc2n1 | 100% (active) |
| O=C1C2C3C=CC(C3)C2C(=O)N1c1ccc(Nc2ccc3c(c2)CCC3)c([N+](=O)[O-])c1 (stereo not drawn) | 74% (active) |
| CCOC(=O)Nc1ccc2c(c1)CN(C(=O)c1cccs1)CC2 | 2.5% |
| CCn1cc2c3c(cccc31)CN(C(=O)Nc1cc(C)ccc1OC)CC2 | 60.9% (active) |
| Cc1ccc(NC(=O)CC2COc3ccccc3NC2=O)cc1C (stereo not drawn) | -3.7% |
| Cc1cc(C(=O)N2CCOCC2)c2cccc(-c3cccs3)c2n1 | -5.8% |
| O=C1C=CC(=NOC(=O)/C=C/c2ccccc2)C=C1 | 100% (active) |
| O=C(c1ccc(F)cc1)N1CCc2nc[nH]c2C1 | -20.2% |
| CCn1cc2c3c(cccc31)CN(C(=O)c1ccc(OC)cc1)CC2 | 44.1% |
| COc1ccc(C2CC(C(F)(F)F)n3ncc(C(=O)Nc4ccc(C)c(C)c4)c3N2)cc1OC (stereo not drawn) | 53% (active) |
| O=c1oc2ccc(Br)cc2cc1-c1ccc2c(c1)OCO2 | -1% |
| CCOc1cccc2c1OC(c1ccc(OC)c(OC)c1)N1N=C(c3ccco3)CC21 (stereo not drawn) | 45% |
| COc1ccc(Cl)cc1C(=O)N1CCn2c(C)nnc2C1 | -9.2% |
| Cc1ccc(C(=O)N2CCC(CCNS(=O)(=O)c3ccccc3F)CC2)cc1 | 39.1% |
| O=C(CSc1nc2ccsc2c(=O)n1Cc1ccccc1F)NC1CCCC1 | -3% |
| CC1=C(C(=O)Nc2cccnc2)C(c2ccccn2)n2nc(SCc3ccccc3)nc2N1 (stereo not drawn) | 5% |

| Compound | inhibition |
| --- | --- |
| CC(=O)c1ccc(NC(=O)CSc2ncc(-c3ccc(C)c(C)c3)o2)cc1 | 2.5% |
| Cc1cccc2c(C(=O)N3CCOCC3)cc(-c3ccccc3)nc12 | 26.2% |
| CC(C)C(=O)Oc1ccc2c(c1)OC(=Cc1ccco1)C2=O | 42.1% |
| C[C@H]1COc2cc(N3CCSCC3)ccc2S(=O)(=O)N1 | -12% |
| Cc1ccc(N2C(=O)C3C4c5ccccc5C(CO)(c5ccccc54)C3C2=O)cc1[N+](=O)[O-] (stereo not drawn) | 27% |
| Cc1cc(Br)ccc1NC(=O)C(NS(=O)(=O)c1cccs1)C(C)C (stereo not drawn) | -6% |
| C=CCOC(=O)C1=C(C)NC2=C(C(=O)CC(C)(C)C2)C1c1ccc(OCC)c(OC)c1 (stereo not drawn) | -6.9% |
| CC1=C(C(=O)Nc2ccc(C)cc2)C(c2cccc([N+](=O)[O-])c2)n2ncnc2N1 (stereo not drawn) | 7% |
| CCCCN1CCN(C(=O)c2cn3cc(C)ccc3n2)CC1 | 0.1% |
| COc1ccc(Cl)cc1NC(=O)C1CC(=O)N(c2ccc3c(c2)CCN3C(C)=O)C1 (stereo not drawn) | 2.25% |
| COc1ccc([N+](=O)[O-])cc1NC(=O)CC(C)C | -0.3% |
| COc1ccc(C2CC(O)(C#Cc3ccccc3)C(C)C(c3ccc(OC)cc3)N2)cc1 (stereo not drawn) | 100% (active) |
| COc1cc(C2NC(C(=O)O)CS2)ccc1O (stereo not drawn) | -7% |
| COc1ccc(C2C3C(=O)N(c4ccc([N+](=O)[O-])cc4)C(=O)C3N3CCCN23)cc1 (stereo not drawn) | -1% |
| COc1ccc(NC(=O)C2CC(=O)N(C)C(=Nc3ccc(C)c(C)c3)S2)cc1 (stereo not drawn) | 22% |
| COc1ccc(N2C(=O)C3N=NN(Cc4c(F)cccc4Cl)C3C2=O)cc1 (stereo not drawn) | -2.2% |
| CCOc1ccc(C2C3=C(CC(C)(C)CC3=O)Nc3ncnn32)cc1 (stereo not drawn) | -2.23% |
| Cc1ccccc1Oc1nc(N2CCCC2)nc2c1CN(Cc1ccncc1)CC2 | 17.7% |
| COc1ccc(C)cc1NC(=O)N1CC2CC(NC(=O)c3cccs3)C1C2 (stereo not drawn) | 3.7% |
| O=C1[C@H]2OC[C@H](O2)[C@@H]2[C@H]1[C@H]1C=Cc3ccccc3N1[C@@H]2C(=O)c1ccc(F)cc1 | 91.4% (active) |
| COc1ccc(S(=O)(=O)CCC(=O)Nc2ccccc2C(F)(F)F)cc1 | 1% |
| Cc1ccccc1-n1c(=O)n(C2CC2)c(=O)c2c1ncn2Cc1c(F)cccc1F | -4.6% |
| CC(C)(C)C(O)CCNC(=O)c1cccc(F)c1 (stereo not drawn) | -16.4% |
| CCOC(=O)CCC(=O)N1CCN(C2=NN=C(c3ccccc3)CS2)CC1 | 32.5% |

| Compound | inhibition |
| --- | --- |
| CCOc1ccccc1NC(=O)N1CCC(N2CCN(Cc3ccccc3)C2=O)CC1 | 4.68% |
| CN(C)c1ccc(CN2CCc3nc(N4CCOCC4)ncc3C2)cc1 | 96.6% (active) |
| CC(=O)NC(Cc1c[nH]c2ccccc12)C(=O)O (stereo not drawn) | 3.4% |
| CCCCS(=O)(=O)N1CC=C(c2cn(CC)c3ncccc23)CC1 | 8.9% |
| COCC(C)(O)CNC(=O)C(=O)NCc1ccc(C)cc1 (stereo not drawn) | -17.7% |
| CCOC(=O)C1CCN(C(=O)CCN2C(=O)c3ccccc3S2(=O)=O)CC1 | -1.8% |
| CN(C)CCCn1c(-c2ccc(Cl)cc2)csc1=Nc1ccccc1 | 89% (active) |
| CCCC(O)=C1C(=O)CC(C)(C)CC1=Nc1cccc([N+](=O)[O-])c1 | -1.5% |
| CC(=O)c1nc2sc(C)c(C)c2[nH]1 | -3.74% |
| CCCCCCN1C[C@H](O)[C@@H](n2cc(C3CC3)nn2)C[C@@H]1c1ccc(Cl)cc1 | 72.7% (active) |
| Cc1ccc(C2=CC(c3ccc(C)cc3)n3nc(CCCO)nc3N2)cc1 (stereo not drawn) | 24% |
| C[C@H]1CN(c2ccc(Br)cc2)C(=O)[C@@H]1CC(=O)Nc1ccc(Br)cc1 | 2.2% |
| COc1ccc(C=C2Oc3cc(OC(=O)c4ccc5c(c4)OCO5)ccc3C2=O)c(OC)c1OC | 3.6% |
| Cc1ccc(Cl)cc1N1CCN(C(=O)Cn2nc(C(F)(F)F)c(Br)c2C)CC1 | -5% |
| CCOC(=O)NCCS(=O)(=O)N1CCN(c2ccc(OC)cc2)CC1 | 1.1% |
| CCN(CC)C(=O)C1CCN(c2nc3ccc(-c4ccc(OC)cc4)nc3s2)CC1 | 66.8% (active) |
| COc1ccc(CCNC(=O)COc2ccccc2Br)cc1OC | 1.8% and -8.4% |
| COc1ccc(CNC(=O)CC2CCN(C(=O)c3[nH]c(C)c(C)c3C)CC2)cc1 | 11.4% |
| COc1cc(CN2CCCN(C)CC2)c([N+](=O)[O-])cc1OC | -0.1% |
| COc1cc(OC)c2ccc(=O)oc2c1C(CCN1CCN(c2ccccc2)CC1)c1ccc2c(c1)OCO2 (stereo not drawn) | 73.2% (active) |
| CN1CCN(CC(=O)Nc2c3c(nc4ccccc24)N(c2ccccc2)CC3)CC1 | -4% |
| O=C(c1c(F)cccc1F)N1CCN(S(=O)(=O)C2CC2)CC1 | -10.4% |
| COc1ccc(C2CC(c3cccc(F)c3)=NN2C(=O)CN2CCCCC2)cc1 (stereo not drawn) | 36.7% |
| COc1ccc(-c2c(-c3ccc(OC)cc3O)nc(C)nc2C(F)(F)F)cc1 | -2.9% |

| Compound | inhibition |
| --- | --- |
| Cc1ccn2c(-c3csc(Nc4ccc(C(=O)O)cc4)n3)c(C)nc2c1 | -2% |
| CCOc1ccccc1NC(=O)c1nn(-c2ccccc2OC)c(=O)c2ccccc12 | -4% |
| CN(C)CCn1c2c(c(SCC(=O)Nc3ccccc3C(F)(F)F)nc1=O)CCC2 | 0% |
| COc1ccc(N2COc3ccc4c(=O)c(-c5ccccc5)coc4c3C2)c(OC)c1 | 75.6% (active) |
| Cc1ccc(F)cc1NS(=O)(=O)c1cccc2cccnc12 | 2% |
| CCC(NC(C)=O)c1cccc(Br)c1 (stereo not drawn) | -3.8% |
| Cc1ccc2c(c1)CCN1C(=O)CN(S(=O)(=O)c3cccc(Cl)c3C)CC21 (stereo not drawn) | 61.2% (active) |
| O=C(O)CCCCCNS(=O)(=O)c1cccc(C(F)(F)F)c1 | -2% |
| COc1ccc(NC(=O)N2CCC(Cc3ccccc3)CC2)cc1 | -3.2% |
| O=C(O)c1ccccc1C(=O)Nc1cccc2cccnc12 | 4% |
| COc1cc(/C=C2\SC(=N)N(c3ccccc3OC)C2=O)ccc1O | 36% |
| COc1ccccc1N1CCN(C(=O)c2cn3ccc(C)cc3n2)CC1 | 0.9% |
| Cc1c(O)ccc(-c2[nH]ncc2Oc2ccccc2)c1O | 54.4% (active) and 53% (active) |
| CC(=O)c1cccc(NC(=O)C2CCN(S(=O)(=O)c3ccc(Br)cc3)CC2)c1 | -1.7% |
| Cc1ccc(C(C)C)cc1OCCN1CCCC1 | -3.2% |
| C=CCN(CC=C)S(=O)(=O)c1ccc(C(=O)Nc2c(C(N)=O)oc3ccccc23)cc1 | 15.2% |
| CCCCN1CC(C)(C)[C@H](CC(=O)Nc2ccc(Br)cc2)C1=O | -13.5% |
| Cc1cc(C(=O)N2CCC(CCOc3ccc(F)cc3)CC2)no1 | -3.47% |
| O=C1c2ccccc2-c2onc3c(N4CCCC4)ccc1c23 | 64% (active) |
| Cc1ccc(S(=O)(=O)N2CCc3c(c(COc4ccccc4)nn3C)C2)cc1C | 60.3% (active) |
| O=C1C2C3C=CC(C4CC34)C2C(=O)N1CC1CCCO1 (stereo not drawn) | 0.3% |
